Reference: PubChem BioAssay AID2391 (Southern Research Specialized Biocontainment Screening …, 2010)
The whole screen tested about 310,000 compounds, of which about 410 (0.13%) were called active. Roughly 2% stayed inconclusive and do not appear here. The rule behind the calls is not given here. The list is a sample of the results. Results with a measured potency or affinity are listed apart.

Assay: inhibition of RSV-induced cytopathic effect – HEp-2 cells, primary 10 µM value included (AID 2391)
Details: at 10 µM, stronger effect = higher value

CPE inhibition, inactive:
O=C(NNC1=NS(=O)(=O)c2ccccc21)c1ccccc1Cl 1.71%, CC(CC(=O)NC1CCCCC1)S(=O)(=O)c1ccc2c(c1)CCN2C(=O)C1CC1 (stereo not drawn) 0.99%, CCC(=O)Nc1ccc(C(=O)CSc2nnc(-c3cccnc3)o2)cc1 -0.13%, COc1cc([N+](=O)[O-])ccc1NC(=O)CSc1ccccn1 4.53%, O=C(Nc1ccc(O)c2c(=O)cc(-c3ccccc3Cl)oc12)c1cccc(Cl)c1 -0.66%, CSc1cc(-c2ccc(Cl)cc2)c(C(=O)NN)s1 0.87%, COC(=O)c1nc(N)sc1C 1.76%, COc1ccc(S(=O)(=O)N2CC(C(=O)O)Oc3ccc(CC(=O)O)cc32)cc1 (stereo not drawn) 1.19%, O=C(Nc1ccc(N2CCCC2)c(Cl)c1)c1cccnc1 5.52%, O=C(Nc1ccc(N2CCOCC2)c(Cl)c1)c1cccnc1 4.29%, O=C(CSc1nnc2ccccn12)NC(=O)NC1CCCC1 0.11%, COc1cccc(OC)c1C(=O)Nc1ccc(C)cc1C(=O)c1ccccc1 6.46%, Cc1nc(CCNS(=O)(=O)c2cccnc2)cs1 -0.89%, O=C(Nc1ccc([N+](=O)[O-])cc1)c1cn(-c2ccccc2)nc1-c1cc2ccccc2o1 0.46%, COc1ccc(NC(=O)c2cn(-c3ccccc3)nc2-c2cc3ccccc3o2)cc1 14.1%, COc1cc(C=O)ccc1OCc1cccc(Br)c1 1.17%, CC(=O)Nc1cccc(NC(=O)c2cccc(S(=O)(=O)N3CCN(Cc4ccccc4)CC3)c2)c1 1.07%, O=C(Nc1ccc2c(c1)OCO2)[C@@H]1[C@@H]2C(=O)N(C3CCCCC3)C(=O)[C@@H]2C2c3ccccc3C=CN21 (stereo partly drawn) 2.62%, COc1ccc(C(C[N+](=O)[O-])c2c(-c3ccccc3)cc3ccccn23)cc1 (stereo not drawn) 7.08%, COc1ccc(C(C[N+](=O)[O-])c2c(C)cc3ccccn23)c(OC)c1 (stereo not drawn) 3.91%, COC(=O)CSc1nc2ccc(NC(=O)CSc3nnnn3Cc3ccccc3)cc2s1 1.43%, COc1ccccc1OCCOCCOc1c(C)cc(C)cc1Br 1.97%, COc1ccccc1CNC(=O)c1oc2ccccc2c1C 1.89%, CCOc1ccccc1CNC(=O)c1c([N+](=O)[O-])c(C)nn1C 0.22%, CCOc1ccccc1CNC(=O)Cn1c(=O)oc2ccccc21 -0.15%, COc1ccccc1CNC(=O)c1cc2c(=O)[nH]c3ccccc3c2n1C 16.5%, CCOc1ccccc1CNC(=O)c1cn(C)c(=O)c2c1c1ccccc1n2C 6.47%, CCOc1ccccc1CNC(=O)c1cc2occc2n1C 2.63%
